Screening data (PubChem)
Rows were chosen to be rich in hits. Some 0.7% of all compounds tested hit in one or more screens of this group.
Mtb hypoxia inh – inhibitors of hypoxia-regulated fluorescent reporter in Mycobacterium tuberculosis; M. tuberculosis hypoxia-regulated fluorescent reporter, fluorescence; fluorescence inhibition, % (no concentration beside the values); 300,000 compounds, 0.1% hits; AID 1159583; in the data active means fluorescence inhibition mostly above about 23%, no sharp cut-off; inactive means mostly below about 17%
SARS 3CLpro inh-1 – SARS-CoV 3CLpro protease inhibition; P0C6X7; inhibition, % at 6 µM; recombinant SARS-CoV 3CLpro, quenched FRET peptide cleavage; AID 1706; 290,000 compounds, 0.14% hits; in the data active means inhibition above about 12%
DUSP3 inh – DUSP3 (human) phosphatase inhibition; P51452; recombinant VHR phosphatase, pNPP absorbance; inhibition, % at 13.3 µM; 290,000 compounds, 0.52% hits; in the data active means inhibition above about 50%
Target sequence (P51452 whole entry, looked up): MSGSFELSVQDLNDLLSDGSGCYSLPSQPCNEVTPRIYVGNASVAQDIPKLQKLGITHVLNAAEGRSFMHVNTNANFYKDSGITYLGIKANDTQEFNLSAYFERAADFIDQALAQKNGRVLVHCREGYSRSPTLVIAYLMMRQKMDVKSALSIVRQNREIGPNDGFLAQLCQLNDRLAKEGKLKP
BioA inh-1 – blocks M. tuberculosis BioA enzyme activity. purified M. tuberculosis BioA enzyme, plate reader. inhibition, % at 9.99 µM. 360,000 compounds, 0.096% hits. AID 602481; in the data active means inhibition above about 40%
FadD28 binding – blocks FadD28 binding to the bisubstrate probe; fluorescence polarization; 360,000 compounds, 0.22% hits; inhibition, % at 12.5 µM; AID 588549; in the data active means inhibition above about 8.5%, passing the limit was not always enough
SARS 3CLpro inh-2 – confirmation of SARS coronavirus 3C-like protease inhibitors | shares compounds with SARS 3CLpro inh-1 | QFRET protease activity assay, 3CLpro | inhibition, % at 6 µM | 380 compounds, 36% hits; in the data active means inhibition above about 13%
BioA inh-2 – inhibitors of Mycobacterium tuberculosis BioA enzyme; shares compounds with BioA inh-1; purified BioA enzyme, plate reader, dose response; max activity, %; 310 tested, under 10 active; AID 651679;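 further: top concentration of the dilution series was 10 µM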
Target sequence (P9WQ81 whole entry, looked up): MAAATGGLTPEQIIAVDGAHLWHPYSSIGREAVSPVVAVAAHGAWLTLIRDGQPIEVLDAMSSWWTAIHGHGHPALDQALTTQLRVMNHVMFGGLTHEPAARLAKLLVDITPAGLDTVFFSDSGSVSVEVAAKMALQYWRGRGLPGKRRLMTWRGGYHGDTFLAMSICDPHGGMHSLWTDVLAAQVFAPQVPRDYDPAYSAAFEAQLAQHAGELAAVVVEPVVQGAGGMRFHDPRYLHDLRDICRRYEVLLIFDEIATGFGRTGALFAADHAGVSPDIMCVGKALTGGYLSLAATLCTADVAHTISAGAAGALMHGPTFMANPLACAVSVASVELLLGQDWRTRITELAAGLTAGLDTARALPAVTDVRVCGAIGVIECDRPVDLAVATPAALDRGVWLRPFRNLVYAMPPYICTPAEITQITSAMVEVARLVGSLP
HepG2 tox 2 – kills HepG2 cells; shares compounds with BioA inh-1; HepG2 cytotoxicity, plate reader; max activity, %; 310 tested, under 10 active
NIH3T3 tox 5 – cytotoxicity in NIH3T3 cells. plate reader. activity change, negative = cytotoxicity, % at 26 µM. shares compounds with BioA inh-1. 310 tested, under 10 active
Numbers without * were called inactive. Unless noted, how the calls were made is not given here.

Cc1nc2c(C(=O)N3CCN(c4ccccn4)CC3)cnn2c(C)c1Cc1cccc(Cl)c1 was read as Mtb hypoxia inh 10, SARS 3CLpro inh-1 -4, DUSP3 inh 25, BioA inh-1 40*, FadD28 binding -2, BioA inh-2 -6, HepG2 tox 2 11 and NIH3T3 tox 5 5.
Screening CC(=O)c1ccc(C(=O)NC2CCCN(Cc3ccccc3F)C2)s1 (centres undefined) returned Mtb hypoxia inh 9, SARS 3CLpro inh-1 -2, DUSP3 inh 18, BioA inh-1 46*, FadD28 binding -1, BioA inh-2 -7, HepG2 tox 2 -9 and NIH3T3 tox 5 5.
`O=C(c1ccncc1)N1CC[C@@H]2[C@H](CO)Nc3ccc(Br)cc3[C@@H]21` gave BioA inh-1 104*, BioA inh-2 -5, HepG2 tox 2 inactive and NIH3T3 tox 5 -5.
For CCOC(=O)c1sc(N(Cc2ccccc2)C(=O)CCl)nc1C the results were Mtb hypoxia inh 6, SARS 3CLpro inh-1 6, DUSP3 inh -29, BioA inh-1 4 and FadD28 binding 1.
For CCOC(=O)C1=C(C)N=c2sc(=Cc3ccc(OCC(=O)O)c(OC)c3)c(=O)n2C1c1ccc(Cl)cc1 (centres undefined) the results were Mtb hypoxia inh 13.
For NC(=O)CCC1NC(=O)C2CCCN2C(=O)c2cc([N+](=O)[O-])cc(I)c2NCCCCC(C(=O)NC(CC(=O)O)C(N)=O)NC1=O (centres undefined) the results were Mtb hypoxia inh 12.
`CCC1=C(OC(=O)N(CC)CC)N2C(=O)OC(=NCCc3c[nH]c4ccccc34)[C@]2(C)C2C1=CCC1C(=O)N(CC)C(=O)C12` (some centres undefined) gave Mtb hypoxia inh -1.
Cc1c(OC(C)C(=O)NCc2ccccn2)ccc2c3c(c(=O)oc12)CCC3 (centres undefined) was read as Mtb hypoxia inh 13, SARS 3CLpro inh-1 -1, DUSP3 inh 2, BioA inh-1 43*, FadD28 binding -3, BioA inh-2 -8, HepG2 tox 2 -5 and NIH3T3 tox 5 -3.
`CC1(C(=O)NCc2ccc(F)c(F)c2)Cc2c(-c3cccc(C(N)=O)c3)ccnc2O1` (centres undefined) gave BioA inh-1 62*, FadD28 binding -4, BioA inh-2 20, HepG2 tox 2 14 and NIH3T3 tox 5 -1.
Screening Nc1nc(-c2ccco2)c(-c2ccco2)s1 returned SARS 3CLpro inh-1 -6, DUSP3 inh 14 and FadD28 binding 1.
Screening CC1CN=C(Nc2ccccc2)N1CCCC1CCCC1 (centres undefined) returned Mtb hypoxia inh 7.
For CCOc1ccc2nc(NC(=O)c3ccccn3)sc2c1 the results were Mtb hypoxia inh -8, SARS 3CLpro inh-1 -2, DUSP3 inh 23, BioA inh-1 3 and FadD28 binding -5.
COc1cccc(C(=O)OCC(=O)NC2CCCc3ccccc32)c1O (centres undefined) was read as Mtb hypoxia inh 3 and FadD28 binding -1.
`COc1ccccc1CC1S/C(=N/N=Cc2ccco2)NC1=O` (centres undefined) gave Mtb hypoxia inh 1.
CN(C)C=Nc1c(C#N)cnn1-c1ccc(C(F)(F)F)cn1 was read as Mtb hypoxia inh 5.
`CSc1ccc(S(=O)(=O)N2CCC(C(=O)Nc3cccnc3)CC2)cc1` gave Mtb hypoxia inh -15, SARS 3CLpro inh-1 5, DUSP3 inh -14, BioA inh-1 71*, FadD28 binding -1, BioA inh-2 -6, HepG2 tox 2 -17 and NIH3T3 tox 5 3.
`Cc1nc2nc(SCC(=O)NCc3ccco3)nn2c(C)c1Cc1c(F)cccc1Cl` gave Mtb hypoxia inh 6, SARS 3CLpro inh-1 -4, DUSP3 inh 51*, BioA inh-1 48*, FadD28 binding -4, BioA inh-2 3, HepG2 tox 2 22 and NIH3T3 tox 5 -1.
For C#CCSc1nnc(-c2sc(-c3ccccc3)nc2C)n1C the results were Mtb hypoxia inh -19, SARS 3CLpro inh-1 -2, DUSP3 inh 33, BioA inh-1 60*, FadD28 binding -1, BioA inh-2 -3, HepG2 tox 2 -14 and NIH3T3 tox 5 3.
Screening CCCCC(CNC)NCC(Cc1ccc(O)cc1)NCCc1ccc(OCC)cc1 (centres undefined) returned Mtb hypoxia inh 13.
For N=c1sccn1Cc1ccc(Cl)cc1Cl the results were Mtb hypoxia inh 11, SARS 3CLpro inh-1 -6, DUSP3 inh -4, BioA inh-1 2 and FadD28 binding -2.
Screening CC(=O)Nc1ccc2nc(-c3cccnc3)[nH]c2c1 returned Mtb hypoxia inh 0, SARS 3CLpro inh-1 1, DUSP3 inh -4, BioA inh-1 56*, FadD28 binding 1, BioA inh-2 -5, HepG2 tox 2 7 and NIH3T3 tox 5 3.
`O=S1(=O)N=C(N(CCO)N=Cc2ccccc2)c2ccccc21` gave Mtb hypoxia inh 16.
O=C(Cn1c(=O)oc2ccccc21)Nc1nc(-c2ccccc2)cs1 was read as Mtb hypoxia inh 1, SARS 3CLpro inh-1 2, DUSP3 inh 17, BioA inh-1 -1 and FadD28 binding 1.
For CC1=C(C#N)C(c2cccnc2)C2=C(CC(c3ccc(Cl)cc3)CC2=O)N1 (centres undefined) the results were Mtb hypoxia inh 10, SARS 3CLpro inh-1 0, DUSP3 inh 28, BioA inh-1 63*, FadD28 binding -10, BioA inh-2 -6, HepG2 tox 2 14 and NIH3T3 tox 5 -3.
CCOc1ccc(C(O)=C2C(=O)C(=O)N(CC3CCCO3)C2c2ccc(C)o2)cc1 (centres undefined) was read as Mtb hypoxia inh 9.
Screening CN1CCCC1CCOC(C)(c1ccccc1)c1ccc(Cl)cc1 (centres undefined) returned BioA inh-1 48*, FadD28 binding -7, BioA inh-2 10, HepG2 tox 2 18 and NIH3T3 tox 5 inconclusive.
For N#C/C(=N\Nc1cccc(C(F)(F)F)c1)C(=O)c1csc(-c2cccnc2)n1 the results were SARS 3CLpro inh-1 0, DUSP3 inh 23 and FadD28 binding 4.
`CCOc1ccc(C=NNC(=O)c2[nH]c3ccc(C)cc3c2C)cc1` gave Mtb hypoxia inh 8.
Cc1nn(-c2cccc(Cl)c2)c2nc(-c3ccco3)cc(C(=O)O)c12 was read as SARS 3CLpro inh-1 6, DUSP3 inh -12 and FadD28 binding -14.
For Cc1ccc(-n2nnnc2SCC(=O)NC(C(=O)O)(c2ccccc2)c2ccccc2)cc1C the results were Mtb hypoxia inh -7, SARS 3CLpro inh-1 14*, DUSP3 inh -5, FadD28 binding 0 and SARS 3CLpro inh-2 4.
